Data taken from the supplement of paper PMC6089552.
Screen size: about 3,200 compounds; about 300 (9.4%) showed activity. Many of the other results were omitted from the sample, so actives are more common in it than they were.

System: A673/TR/shEF
Assay: cell viability (LOESS-normalised, relative to median of negative controls) (log2 ratio); higher = more viable cells (less compound effect), active = hit call of the paper (over 3 MAD below the median)
Conditions: treatment time: 72 h
Method in brief: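 Doxycycline, present or absent from 24 h before compounds, was used to induce EWS-FLI1 shRNA knockdown in A673/TR/shEF Ewing sarcoma cells at 1,500 per well in 384-well plates. Cells then received library compounds at two or more concentrations, or DMSO controls, for three days. Viability was measured by CellTiter-Glo luminescence on an Envision reader, and per-plate LOESS correction, division by the negative-control median and log2 transformation followed.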

[1] = 0.25 µM, library screen: screen2, EWS-FLI1 expression: high (no doxycycline)
[2] = 0.25 µM, library screen: screen2, EWS-FLI1 expression: low (doxycycline-induced shRNA knockdown)
[3] = 2.5 µM, library screen: screen2, EWS-FLI1 expression: high (no doxycycline)
[4] = 2.5 µM, library screen: screen2, EWS-FLI1 expression: low (doxycycline-induced shRNA knockdown)
[5] = 0.25 µM, library screen: screen1, EWS-FLI1 expression: high (no doxycycline)
[6] = 0.25 µM, library screen: screen1, EWS-FLI1 expression: low (doxycycline-induced shRNA knockdown)
[7] = 2.5 µM, library screen: screen1, EWS-FLI1 expression: high (no doxycycline)
[8] = 2.5 µM, library screen: screen1, EWS-FLI1 expression: low (doxycycline-induced shRNA knockdown)

Measured: cell viability (log2)

C[C@H]1CCC/C=C/[C@@H]2C[C@H](O)C[C@H]2[C@H](O)/C=C/C(=O)O1
active: [1] -0.127 | [2] -0.561 | [3] -3.76 | [4] -3.56

CN1[C@@H]2CC[C@H]1CC(OC(=O)C(CO)c1ccccc1)C2 (some centres not stated)
inactive: 0.103 µM, library screen: screen3, EWS-FLI1 expression: high (no doxycycline) -0.0138 | 0.103 µM, library screen: screen3, EWS-FLI1 expression: low (doxycycline-induced shRNA knockdown) 0.0399 | [5] 0.0603 | [6] 0.0968 | 0.308 µM, library screen: screen3, EWS-FLI1 expression: high (no doxycycline) -0.021 | 0.308 µM, library screen: screen3, EWS-FLI1 expression: low (doxycycline-induced shRNA knockdown) -0.00749 | 0.926 µM, library screen: screen3, EWS-FLI1 expression: high (no doxycycline) -0.0329 | 0.926 µM, library screen: screen3, EWS-FLI1 expression: low (doxycycline-induced shRNA knockdown) 0.092 | [7] 0.15 | [8] 0.157 | 2.8 µM, library screen: screen3, EWS-FLI1 expression: high (no doxycycline) -0.023 | 2.8 µM, library screen: screen3, EWS-FLI1 expression: low (doxycycline-induced shRNA knockdown) -0.00135 | 8.3 µM, library screen: screen3, EWS-FLI1 expression: high (no doxycycline) -0.0414 | 8.3 µM, library screen: screen3, EWS-FLI1 expression: low (doxycycline-induced shRNA knockdown) -0.0331 | 25 µM, library screen: screen3, EWS-FLI1 expression: high (no doxycycline) -0.025 | 25 µM, library screen: screen3, EWS-FLI1 expression: low (doxycycline-induced shRNA knockdown) 0.0734

NCCc1ccc(O)cc1
inactive: [5] 0.0239 | [6] 0.0662 | [1] 0.157 | [2] 0.123 | [7] 0.134 | [8] 0.0729 | [3] 0.116 | [4] 0.0531

COc1cc(CCN)ccc1O
inactive: [1] 0.212 | [2] 0.0815 | [3] 0.12 | [4] 0.0385

NCCc1ccc(S(=O)(=O)F)cc1
active: [1] -0.0889
inactive: [2] 0.067 | [3] -0.0377 | [4] 0.0161

COc1ccc2c(c1O)-c1c3c(cc4c1[C@H](C2)N(C)CC4)OCO3
inactive: [1] 0.104 | [2] 0.0658 | [3] 0.0733 | [4] 0.132

COc1cc([C@@H]2c3cc4c(cc3[C@H](OC(C)=O)[C@H]3COC(=O)[C@H]23)OCO4)cc(OC)c1OC
active: [5] -3.77 | [6] -0.983 | [7] -3.58 | [8] -1.13

COc1ccc2c(c1OC)C(=O)O[C@H]2[C@@H]1c2cc3c(cc2CCN1C)OCO3
inactive: [1] 0.0965 | [2] 0.0835 | [3] 0.18 | [4] 0.113

COc1cc([C@@H]2c3cc4c(c(O)c3C[C@H]3COC(=O)[C@@H]32)OCO4)cc(OC)c1OC
active: [7] -3 | [8] -0.852
inactive: [5] 0.0843 | [6] 0.0231

COc1ccc2c(c1OC)C(=O)O[C@H]2[C@H]1c2cc3c(cc2CCN1C)OCO3
inactive: [5] 0.11 | [6] 0.0969 | [7] -0.0012 | [8] 0.0503

COc1cc([C@@H]2c3cc4c(cc3[C@H](O)[C@H]3COC(=O)[C@H]23)OCO4)cc(OC)c1OC
active: [5] -3.56 | [6] -1.09 | [7] -4.23 | [8] -0.986 | [3] -1.33 | [4] -0.175 | 25 µM, library screen: screen2, EWS-FLI1 expression: high (no doxycycline) -2.9 | 25 µM, library screen: screen2, EWS-FLI1 expression: low (doxycycline-induced shRNA knockdown) -0.496
inactive: 0.025 µM, library screen: screen2, EWS-FLI1 expression: high (no doxycycline) 0.106 | 0.025 µM, library screen: screen2, EWS-FLI1 expression: low (doxycycline-induced shRNA knockdown) 0.109 | [1] 0.0134 | [2] 0.0379

COc1cc([C@@H]2c3cc4c(cc3[C@H](O)[C@H]3COC(=O)[C@@H]23)OCO4)cc(OC)c1OC
active: [7] -2.1 | [8] -0.572
inactive: [5] 0.0302 | [6] 0.00961
